Results from the supplement of paper PMC3334620.
Whole data set: some 33,000 sequences, median “E-score (-0.5 to 0.5)” near -0.032, cut for the highest 2% near 0.36. What follows is part of a selection rich in the highest values, with near analogues and random picks from the rest.

Target: T1, Sko1 (UniProt Q02100)
T1 sequence: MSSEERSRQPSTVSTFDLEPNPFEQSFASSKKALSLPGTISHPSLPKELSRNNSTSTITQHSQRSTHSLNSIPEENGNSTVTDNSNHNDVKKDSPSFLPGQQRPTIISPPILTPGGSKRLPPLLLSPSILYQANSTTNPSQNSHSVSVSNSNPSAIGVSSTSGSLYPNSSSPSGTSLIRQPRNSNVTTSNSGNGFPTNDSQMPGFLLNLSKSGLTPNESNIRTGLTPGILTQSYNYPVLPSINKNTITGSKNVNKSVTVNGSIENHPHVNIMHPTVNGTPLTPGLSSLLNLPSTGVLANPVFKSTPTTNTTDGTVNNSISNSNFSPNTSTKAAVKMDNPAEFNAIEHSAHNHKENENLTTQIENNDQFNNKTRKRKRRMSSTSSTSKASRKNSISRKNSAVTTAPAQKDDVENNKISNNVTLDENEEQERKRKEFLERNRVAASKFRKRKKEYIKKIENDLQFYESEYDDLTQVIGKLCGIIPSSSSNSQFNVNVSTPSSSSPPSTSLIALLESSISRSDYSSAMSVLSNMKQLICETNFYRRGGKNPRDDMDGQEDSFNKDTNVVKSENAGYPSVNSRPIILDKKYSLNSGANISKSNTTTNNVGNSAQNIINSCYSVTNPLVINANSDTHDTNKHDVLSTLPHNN
Test: PBM E-score (8-mer binding enrichment) (E-score (-0.5 to 0.5)); higher = stronger / more preferred TF binding
Settings: protein concentration: 200 nM; construct: GST-full length
Method in brief: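 The E-score, a modified Wilcoxon-Mann-Whitney statistic, was computed by the Universal PBM Analysis Suite for every ungapped eight-base word pooled with its reverse complement. Scans behind it were normalised with masliner after bound GST-tagged yeast transcription factors were detected with fluorescent anti-GST. The proteins, at about 100-200 nM, had been applied to universal all-10-mer Agilent arrays made double-stranded by primer extension.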

Sequence | PBM E-score
ACACGTCA | 0.489
GGTGATGA | 0.18
AGCGTACT | -0.0878
ACGGCCCA | -0.317
AGGTCACT | -0.0104
CGCTAGCG | -0.26
CTTGAAAG | -0.0877
ATCGTAAG | 0.234
GGCCCAAC | -0.146
ATGGGGCA | -0.185
ATGTGTGC | -0.0761
CCGTTTTC | 0.0601
ATAACCAT | 0.057
CACGCACA | 0.222
CTCGCGTA | 0.212
CTTAGTTC | 0.0167
CGCGTGTA | 0.227
CCCTGGCA | -0.34
GCGCAACA | 0.175
TCGTATCA | 0.241
AGTGGGGA | -0.201
CGTGCGCA | 0.205
AACTCGAG | -0.00786
ACGTCTCC | 0.322
ATCATTAA | 0.239
CGCATCAG | -0.0566

Sequence | PBM E-score
ATGATTCC | 0.169
AGCGCGAT | -0.0488
CTTGATGC | -0.116
AACCTTCT | -0.298
AGTGACGC | 0.416
ATGCGCCA | -0.00554
CCAAGTGC | -0.285
CAATGCCG | -0.128
AGGTAGTG | -0.0666
AGACTCAC | -0.129
ACGTTTTA | 0.364
GTGCATGA | 0.133
AGCGTCAT | 0.445
CACGTAGG | 0.396
GTGTCCAA | 0.142
CAATAGCA | -0.132
CTAATCTA | 0.0405
AAACGTCC | 0.13
AAGACTGT | -0.142
CACGTTCA | 0.171
ACTCCTGA | -0.0495
ATGTATGG | 0.0987
GGCTTCCA | -0.218
AACGTCCA | 0.245
AACTGAAG | 0.0972
TACGCATA | 0.368

Sequence | PBM E-score
CCTACTTA | -0.00728
CACGTCTG | 0.23
CGTCATAA | 0.487
ATCGCCAA | -0.119
ATGCCGTG | -0.111
TCATAGAA | 0.219
CTCACGTA | 0.356
CACGAATA | 0.265
AGTACGTG | 0.365
AGTCAACA | 0.0814
TACGGTGA | 0.0938
AAATCAGG | 0.0636
CCCCGTAG | -0.2
CGGCATGA | 0.11
CGTATTAG | 0.382
GTGTAAGA | 0.0148
GGATTCTA | -0.0972
CGTATACC | 0.132
TCGCGTAA | 0.393
ATCATGAC | 0.407
CCACGCAA | 0.308
ACGCAACT | 0.355
AAGAAGTG | -0.0945
AGTCACAG | -0.0124
AACTCCAG | -0.205
ACCTTGTG | -0.0718

Sequence | PBM E-score
GTATTGCA | 0.0688
AGGACGAC | -0.114
GGAAATAC | 0.148
AAACACGA | 0.163
ATTCTAGG | 0.0401
GGACGTCC | -0.151
AACGAGTG | 0.0243
AGAAGCTG | -0.0693
GTTGAGCA | 0.0589
ATTACGGG | 0.206
ACGTGGCA | 0.297
AATTTCAC | -0.0415
CCGTAGGA | -0.29
AGGTGTAT | 0.075
ACTAATGG | 0.00996
GTCTGGGA | -0.133
GTACGGAC | -0.0428
AGTTGCCC | -0.107
ACGTAGAT | 0.452
CCGTAAGG | -0.15
GTAACTTA | 0.262
ACTACGTG | 0.415
AGGTATAT | 0.184
ATGTCAAG | 0.187
CCGTAGAG | -0.258
CCTAATCC | -0.11

Sequence | PBM E-score
AGCGCCGC | -0.199
ATCATACG | 0.365
CTCGTCTC | -0.19
AATGCGTG | 0.214
GAAAATGC | 0.0279
CGGCATAC | -0.00615
GTCCAGTA | -0.0738
ACGCAGCC | 0.0962
AAGATGTA | 0.206
CACGTCAA | 0.426
GAATGACA | 0.249
CGTAACCC | 0.289
CTAATATA | 0.302
GTACGTAC | 0.44
AGACGTAA | 0.447
AAACGTGT | 0.288
CGATGGGA | -0.0417
ACGTAAGG | 0.464
GGTCAGAC | -0.241
GTCGTGTA | 0.169
AGTACATA | 0.00479
AACGTCAG | 0.429
AAAGGGGT | -0.26
AAACCTTG | 0.0199
CATGGTAG | -0.193
ACACCACG | 0.063

Sequence | PBM E-score
CACGTGAC | 0.387
ATACGTAG | 0.471
AGAACGTG | 0.246
ATGTCACG | 0.325
CAAGGTCA | -0.144
ATCTAGAG | -0.0987
GACGTCGC | 0.334
ACCTACGC | 0.293
AAGTGACT | -0.0253
AATTACGT | 0.492
GCTTGCTA | -0.191
AAATTGGA | 0.0977
GGACCATA | -0.148
TATCGCCA | 0.0834
ATTCGTCA | 0.464
ACGTGGAC | 0.33
CATGACAA | -0.00914
CGTGATGA | 0.36
CCACTCAG | -0.212
ACGTCAAG | 0.444
ACGCCATA | 0.393
CTTATGAC | 0.374
GCCGTAAA | 0.107
GAAACGTC | 0.385
ACGTTCTG | 0.256
GTTACAAA | 0.213

Sequence | PBM E-score
CGTTTTAC | 0.209
ACGCGTAA | 0.382
AAGGGAAG | 0.0269
CTGACGAA | 0.373
ACGTATTG | 0.464
ACGTCGAT | 0.432
CCCTAGGC | -0.269
AAACGTGC | 0.231
TCGAGTCA | -0.00474
GGCACGGA | -0.233
CTGACGGC | -0.167
GAAGGTAA | 0.0069
TATCGTCA | 0.42
GACCACAA | -0.165
AGCACGTC | 0.309
GATTACTA | 0.204
AAGTTTGC | 0.0635
ACATTACA | 0.28
ACTGCAAC | -0.0632
ACCGTAAT | 0.201
